# Compounds without any hit were thinned out: in the full panel of roughly 83,000, 20% have a hit.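 Cells were grown in 96-well plates and exposed to the test compound at a single concentration for 48 hours; results are reported as percent growth, with values below 10 considered active.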 Unmarked numbers belong to inactive results. The source made the active and inactive calls.
# Tested on: SN12C renal
# Experiment: NCI-60 one-dose screen, 48 h (100 = growth as untreated, 0 = no growth, -100 = all killed)
# Settings: 10 µM unless noted
row,Compound,growth
1,CC(=O)C1C(=O)C(=O)N(c2ccc(Cl)c(Cl)c2)C1=O (stereo unspecified),97.4%
2,NNc1ncnc2nc[nH]c12,74.6%
3,CC1(C)CC(=O)C=C(N)C1,99.3%
4,O=C1Nc2ccccc2/C1=C\c1ccccc1O,92.5%
5,C=CCc1cc(OC)c(OC)c(OC)c1,99.5%
6,COCC(N)=O,108%
7,C/C(O)=C(/C=N/C(=S)Nc1ccccc1)C(=O)Nc1ccccc1C,94.8%
8,CSc1nsc(N)n1,96%
9,c1ccc(Oc2c3ccccc3nc3ccccc23)cc1,24.3%
10,NC(CSSCC(N)C(=O)O)C(=O)O (stereo unspecified),-11.2% (active)
11,O=C(O)c1c[nH]c2ccccc2c1=O,103%
12,CC(C)N1CC(=O)N2CSCC2C1=O (stereo unspecified),107%
13,O=C(Oc1ccccc1Cl)c1ccc(Cl)cc1Cl,98.3%
14,CN(C)c1ncnc2c1cnn2C,97.2%
15,CC(=O)NNC(=S)/N=C\C(C(=O)c1ccccc1)=C(/O)c1ccccc1,107%
16,C=CC(C)C(C)(C)O (stereo unspecified),109%
17,C=COC(=O)CCOCC(CC)CCCC (stereo unspecified),104%
18,CCCCCCCCCCCCSC1=C(Cl)C(=O)C(OC)=C(OC)C1=O,24.5%
19,Cc1onc(-c2c(F)cccc2Cl)c1-c1ncc(-c2ccc(Br)cc2)o1,34%
20,CC(=O)/C(C)=N\OC(=O)Nc1ccccc1,107%
21,Cc1ccc(S(=O)(=O)Oc2ccc3sc4c(CO)ccc(NCCN(C)C)c4c(=O)c3c2)cc1,-94.1% [100 µM] (active)
